A number with no mark means an inactive call. Results filed as inconclusive are left out. Active and inactive are the calls of the source. Unless noted, the call rests on the fitted dose curve; in most records, active means well fitted curve in the direction sought with a large enough effect in the repeat runs; inconclusive means weak or mixed curves; inactive means no such curve, though single readings can be large; an effect the other way counts as inactive or inconclusive.

The target in assay [1] is Thyrotropin-releasing hormone receptor (Homo sapiens) (UniProt P34981). The assay is described as follows: qHTS assay to identify small molecule agonists of the thyrotropin-releasing hormone receptor (TRHR) signaling pathway (AID 1346891; calls by dose curve;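 further: HEK293 cells expressing TRHR with calcium dye readout; series mostly up to about 58 µM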). A digest of the protocol: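 HEK293/TRHR cells, 1500 per well, 18 h 37 °C; Ca dye 2 h 37 °C; pin-tool compound addition (agonist mode); kinetic fluorescence 3 min, 1 s reads; 15 concentrations, triplicate.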
Chain of Thyrotropin-releasing hormone receptor (Homo sapiens) (P34981 whole entry, looked up): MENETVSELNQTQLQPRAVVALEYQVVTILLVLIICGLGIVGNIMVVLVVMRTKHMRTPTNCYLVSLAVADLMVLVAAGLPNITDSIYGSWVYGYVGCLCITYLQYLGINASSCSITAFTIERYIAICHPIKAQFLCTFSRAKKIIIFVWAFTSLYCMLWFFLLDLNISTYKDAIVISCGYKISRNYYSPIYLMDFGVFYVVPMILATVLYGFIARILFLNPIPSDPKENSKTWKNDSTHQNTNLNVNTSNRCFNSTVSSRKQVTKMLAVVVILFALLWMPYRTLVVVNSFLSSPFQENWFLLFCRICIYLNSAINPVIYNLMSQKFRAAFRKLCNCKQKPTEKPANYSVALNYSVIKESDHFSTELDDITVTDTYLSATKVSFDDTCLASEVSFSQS
(In general: In qHTS, concentration-response curves come from the screen itself.)

Assay [2] is described as follows: Human pregnane X receptor (PXR) small molecule agonists, qHTS cell viability counter screen (AID 1346977). Further: nearly all actives have a fitted effect of over 50% in size. The method, boiled down: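 Fluorescence read-out (CellTiter-Fluor) of viability in PXR-Luc HepG2 cells, multiplexed with the luciferase agonist read. Compounds in DMSO added after 5hr plating; 24hr total exposure at 37C, 5% CO2.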
Assay [3] can be described thus: Caspase-3/7 induction in HepG2 cells by small molecules, qHTS assay (AID 1346978). Further: nearly all actives have a fitted effect of over 15% in size. A digest of the protocol: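 Wild-type HepG2 cells, 2,000/well, settled 5 hr at 37 C and 5% CO2, then compound-treated for 17 hr; caspase-3/7 activity read by luminescent Caspase-Glo 3/7 after 30 min at room temperature.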
A short description of assay [4]: Caspase-3/7 induction in CHO-K1 cells by small molecules, qHTS cell viability counter screen (AID 1346979). Further: nearly all actives have a fitted effect of over 35% in size. The method, boiled down:
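CHO-K1 wt, 1,500 cells/well; 5hr pre-incubation 37C/5% CO2; compound pin transfer (DMSO); 16hr exposure; CellTiter-Fluor added, 1hr, fluorescence read.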

The nature of assay [5]: Caspase-3/7 induction in CHO-K1 cells by small molecules, qHTS assay (AID 1346980). Further: nearly all actives have a fitted effect of over 15% in size. The method, boiled down: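 Wild-type CHO-K1 cells exposed to compounds for 17hr at 37 C, 5% CO2. Caspase-3/7 activity then measured by Caspase-Glo 3/7 luminescence after 30min at room temperature.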
The nature of assay [6]: Caspase-3/7 induction in HepG2 cells by small molecules, qHTS cell viability counter screen (AID 1346981). Further: series mostly up to about 92 µM; nearly all actives have a fitted effect of over 30% in size. A digest of the protocol: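 Steps: seed 2,000 HepG2 cells per well; incubate 5 hr at 37 C; pin-add compounds in DMSO; incubate 16 hr; add CellTiter-Fluor; after 1 hr at 37 C and 5% CO2, read fluorescence.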
Assay [7] deals with Nuclear receptor subfamily 1 group I member 2 (Homo sapiens) (UniProt O75469). The assay can be described thus: Human pregnane X receptor (PXR) small molecule agonists, qHTS assay (AID 1346982). Further: nearly all actives have a fitted effect of over 35% in size. Further: potency means the concentration at half of the fitted maximal effect. The method, boiled down: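 Agonist mode qHTS: PXR-Luc HepG2 cells plated 5 hr before DMSO-dissolved compounds were pinned in, cultured 24 hr at 37 C, 5% CO2; ONE-Glo luminescence readout.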
Chain of Nuclear receptor subfamily 1 group I member 2 (Homo sapiens) (O75469 whole entry, looked up): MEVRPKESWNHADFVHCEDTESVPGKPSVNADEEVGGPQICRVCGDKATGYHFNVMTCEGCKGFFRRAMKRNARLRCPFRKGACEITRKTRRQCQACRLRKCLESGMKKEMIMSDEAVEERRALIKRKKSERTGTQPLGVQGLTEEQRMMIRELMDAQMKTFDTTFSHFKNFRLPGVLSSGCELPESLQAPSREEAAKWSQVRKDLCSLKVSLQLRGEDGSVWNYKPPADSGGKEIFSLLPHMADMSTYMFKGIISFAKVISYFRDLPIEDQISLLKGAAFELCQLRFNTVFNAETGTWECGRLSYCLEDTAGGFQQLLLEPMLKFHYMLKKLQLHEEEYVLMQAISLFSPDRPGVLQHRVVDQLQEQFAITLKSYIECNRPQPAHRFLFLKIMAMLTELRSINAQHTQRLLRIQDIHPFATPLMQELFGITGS

Assay [8] concerns the target Cytochrome P450 2D6 (Homo sapiens) (UniProt P10635). The assay is described as follows: Cytochrome P450 Family 2 Subfamily D Member 6 (CYP2D6) small molecule antagonists: luciferase reporter qHTS assay (AID 1671196). Further: series mostly up to about 120 µM; nearly all actives have a fitted effect of over 50% in size. The method, boiled down: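 P450-Glo format: CYP2D6 converts a proluciferin substrate to luciferin in an NADPH-driven reaction lasting 1 h at room temperature. Light output, proportional to CYP2D6 activity, reflects interference by test chemicals.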
For orientation: Reporter assays use an easily measured gene product as a stand-in for the process of interest.

Assay [9] has as its target Cytochrome P450 2C19 (Homo sapiens) (UniProt P33261). The assay can be described thus: Cytochrome P450 Family 2 Subfamily C Member 19 (CYP2C19) small molecule antagonists: luciferase reporter qHTS assay (AID 1671197). Further: nearly all actives have a fitted effect of over 65% in size. Further: potency means the concentration at half of the fitted maximal effect. The method, boiled down: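 Inhibition of CYP2C19 was scored from loss of luminescence in a P450-Glo proluciferin substrate assay, NADPH-started and run 1 h at 37C, with ketoconazole as positive control.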

In assay [10] the target is Voltage-gated inwardly rectifying potassium channel KCNH2 (Homo sapiens) (UniProt Q12809). The assay can be described thus: Human Ether-a-go-go-Related Gene (hERG) channel small molecule antagonists: fluorescence cell-based qHTS assay (AID 1671200).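 Further: hERG-expressing U2OS cells given a thallium stimulus after FluxOR II dye loading; series mostly up to about 77 µM; nearly all actives have a fitted effect of over 50% in size.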 The method, boiled down: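 Read-out: thallium influx as a surrogate for potassium, tracked as fluorescence (480 nm ex/540 nm em) every second for 2 min after Stimulus Buffer addition in dye-loaded hERG-U2OS cells.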
Chain of Voltage-gated inwardly rectifying potassium channel KCNH2 (Homo sapiens) (Q12809 whole entry, looked up): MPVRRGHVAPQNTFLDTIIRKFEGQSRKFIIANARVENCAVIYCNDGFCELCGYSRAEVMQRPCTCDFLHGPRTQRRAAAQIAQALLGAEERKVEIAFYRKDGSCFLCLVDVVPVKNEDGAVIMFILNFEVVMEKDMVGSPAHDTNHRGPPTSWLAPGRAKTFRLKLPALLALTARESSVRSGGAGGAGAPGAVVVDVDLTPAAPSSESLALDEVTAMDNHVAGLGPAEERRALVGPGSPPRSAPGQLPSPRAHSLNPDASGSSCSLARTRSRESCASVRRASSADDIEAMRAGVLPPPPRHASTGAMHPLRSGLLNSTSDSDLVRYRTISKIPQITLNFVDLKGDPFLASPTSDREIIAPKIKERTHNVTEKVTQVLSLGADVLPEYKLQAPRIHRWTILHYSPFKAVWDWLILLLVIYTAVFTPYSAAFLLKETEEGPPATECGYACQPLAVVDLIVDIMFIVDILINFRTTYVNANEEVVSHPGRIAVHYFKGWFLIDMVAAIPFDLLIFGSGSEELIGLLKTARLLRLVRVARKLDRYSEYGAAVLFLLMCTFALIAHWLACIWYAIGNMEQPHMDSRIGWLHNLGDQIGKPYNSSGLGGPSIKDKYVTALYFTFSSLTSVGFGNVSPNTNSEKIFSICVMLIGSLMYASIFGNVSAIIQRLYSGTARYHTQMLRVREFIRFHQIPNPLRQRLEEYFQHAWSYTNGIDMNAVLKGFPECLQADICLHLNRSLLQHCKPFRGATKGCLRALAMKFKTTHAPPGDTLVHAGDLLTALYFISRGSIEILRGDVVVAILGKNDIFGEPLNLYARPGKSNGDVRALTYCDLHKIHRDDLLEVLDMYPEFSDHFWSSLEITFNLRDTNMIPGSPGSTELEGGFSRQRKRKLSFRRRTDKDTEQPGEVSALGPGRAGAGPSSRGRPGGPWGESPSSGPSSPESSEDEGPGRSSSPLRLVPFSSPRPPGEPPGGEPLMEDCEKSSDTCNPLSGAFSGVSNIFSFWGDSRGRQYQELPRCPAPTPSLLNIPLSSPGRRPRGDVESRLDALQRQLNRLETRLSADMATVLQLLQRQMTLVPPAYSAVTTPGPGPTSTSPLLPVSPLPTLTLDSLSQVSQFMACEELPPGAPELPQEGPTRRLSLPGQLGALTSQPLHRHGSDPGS
A general note: Block of hERG is tested as a sign of cardiac risk.

Assay [11] deals with Cytochrome P450 3A4 (Homo sapiens) (UniProt P08684). The assay can be described thus: Cytochrome P450 Family 3 Subfamily A Member 4 (CYP3A4) small molecule antagonists: luciferase reporter qHTS assay (AID 1671201). Further: nearly all actives have a fitted effect of over 50% in size. Further: potency means the concentration at half of the fitted maximal effect. The method, boiled down: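 Luminescent readout (RLU) proportional to CYP3A4 activity, from luciferin generated off a proluciferin substrate. Enzyme–substrate mix plus compound 10 min at room temp, NADPH regeneration 1 h, detection reagent 20 min.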
Chain of Cytochrome P450 3A4 (Homo sapiens) (P08684 whole entry, looked up): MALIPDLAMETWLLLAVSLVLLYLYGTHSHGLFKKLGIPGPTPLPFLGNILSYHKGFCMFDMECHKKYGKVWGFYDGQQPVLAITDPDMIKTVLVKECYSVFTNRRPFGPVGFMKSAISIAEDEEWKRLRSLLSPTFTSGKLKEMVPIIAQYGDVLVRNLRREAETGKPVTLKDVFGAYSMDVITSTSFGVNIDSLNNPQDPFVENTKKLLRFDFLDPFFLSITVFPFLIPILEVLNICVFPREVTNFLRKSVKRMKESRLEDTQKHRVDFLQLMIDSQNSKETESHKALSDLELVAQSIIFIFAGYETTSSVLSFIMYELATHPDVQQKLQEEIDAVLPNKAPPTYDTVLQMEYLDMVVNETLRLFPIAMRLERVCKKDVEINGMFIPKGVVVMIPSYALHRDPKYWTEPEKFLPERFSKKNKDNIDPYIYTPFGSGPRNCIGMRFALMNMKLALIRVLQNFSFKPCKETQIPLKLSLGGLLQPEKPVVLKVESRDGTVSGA

In assay [12] the target is Cytochrome P450 2C9 (Homo sapiens) (UniProt P11712). The assay is described as follows: Cytochrome P450 Family 2 Subfamily C Member 9 (CYP2C9) small molecule antagonists: luciferase reporter qHTS assay (AID 1671198). Further: nearly all actives have a fitted effect of over 50% in size. Further: potency means the concentration at half of the fitted maximal effect. A digest of the protocol:
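P450-Glo proluciferin substrate with CYP2C9 enzyme; 10 min RT preincubation, then NADPH regeneration 1 h at 37C; luciferin detection reagent 20 min RT, luminescence in relative luminescence units.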

Assay [13] deals with Cytochrome P450 1A2 (Homo sapiens) (UniProt P05177). The assay can be described thus: Cytochrome P450 Family 1 Subfamily A Member 2 (CYP1A2) small molecule antagonists: luciferase reporter qHTS assay (AID 1671199). Further: nearly all actives have a fitted effect of over 50% in size. Further: potency means the concentration at half of the fitted maximal effect. The method, boiled down: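 Inhibition of CYP1A2 conversion of proluciferin to luciferin, detected by luminescence. Reaction run 1 h at room temperature with NADPH regeneration after brief compound preincubation.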
Chain of Cytochrome P450 1A2 (Homo sapiens) (P05177 whole entry, looked up): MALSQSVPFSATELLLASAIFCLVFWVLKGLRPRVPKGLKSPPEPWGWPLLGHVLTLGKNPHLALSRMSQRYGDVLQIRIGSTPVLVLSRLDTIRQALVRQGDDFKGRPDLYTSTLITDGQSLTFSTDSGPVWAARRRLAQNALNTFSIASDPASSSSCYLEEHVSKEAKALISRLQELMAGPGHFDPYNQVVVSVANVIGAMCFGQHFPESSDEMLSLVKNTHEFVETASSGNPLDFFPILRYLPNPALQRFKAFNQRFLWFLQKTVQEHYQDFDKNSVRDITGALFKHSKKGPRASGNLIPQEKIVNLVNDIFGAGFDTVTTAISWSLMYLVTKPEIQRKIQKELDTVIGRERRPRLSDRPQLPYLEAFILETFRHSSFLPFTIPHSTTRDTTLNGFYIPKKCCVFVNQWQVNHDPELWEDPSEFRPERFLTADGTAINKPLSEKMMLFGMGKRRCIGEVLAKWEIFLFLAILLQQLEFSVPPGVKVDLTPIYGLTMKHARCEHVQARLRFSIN

Assay [14] concerns the target Nuclear receptor subfamily 1 group I member 2 (Rattus norvegicus) (UniProt Q9R1A7). The assay is described as follows: Rat pregnane X receptor (rPXR) activation by small molecules, qHTS assay (AID 1346983). Further: nearly all actives have a fitted effect of over 20% in size. Conditions: rPXR luciferase reporter cells, One-Glo luminescence, 24 h; max activation: stronger effect = higher value. The method, boiled down: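 Cell-based rPXR activation assay: rPXR cells, 2,000 per well, rested 5hr at 37 C, then exposed to compounds in DMSO for 24 hr at 37 C. Luciferase activity read by One-Glo luminescence after 30 min at room temperature.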

In assay [15] the target is Nuclear receptor subfamily 1 group I member 2 (Homo sapiens) (UniProt O75469). The assay can be described thus: Human pregnane X receptor (PXR) activation by small molecules, qHTS assay (AID 1346985). Further: nearly all actives have a fitted effect of over 40% in size. The method, boiled down: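 DPX-2 cells (HepG2 co-transfected with a PXR response element and a CYP3A4-promoter luciferase construct) were seeded at 2,000 per well, rested 5 hr at 37C, then exposed to DMSO-dissolved compounds for 24 hr. Activation was read as luciferase luminescence.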
On the % scale 0 is the no-effect control and ±100 the full control effect.

Chain of Cytochrome P450 2C19 (Homo sapiens) (P33261 whole entry, looked up): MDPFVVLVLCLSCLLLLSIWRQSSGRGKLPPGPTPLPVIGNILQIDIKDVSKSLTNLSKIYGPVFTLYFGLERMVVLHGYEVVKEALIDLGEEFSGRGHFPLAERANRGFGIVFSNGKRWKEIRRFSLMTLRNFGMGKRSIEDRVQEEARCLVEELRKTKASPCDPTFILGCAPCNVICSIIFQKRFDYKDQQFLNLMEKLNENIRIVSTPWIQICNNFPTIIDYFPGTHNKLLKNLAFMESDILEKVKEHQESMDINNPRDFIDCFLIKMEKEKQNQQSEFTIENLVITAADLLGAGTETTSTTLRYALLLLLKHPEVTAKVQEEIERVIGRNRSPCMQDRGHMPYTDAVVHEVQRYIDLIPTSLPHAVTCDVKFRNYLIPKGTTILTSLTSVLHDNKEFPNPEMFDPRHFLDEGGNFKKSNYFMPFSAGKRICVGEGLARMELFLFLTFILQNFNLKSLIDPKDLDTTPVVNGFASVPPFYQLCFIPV
Chain of Cytochrome P450 2C9 (Homo sapiens) (P11712 whole entry, looked up): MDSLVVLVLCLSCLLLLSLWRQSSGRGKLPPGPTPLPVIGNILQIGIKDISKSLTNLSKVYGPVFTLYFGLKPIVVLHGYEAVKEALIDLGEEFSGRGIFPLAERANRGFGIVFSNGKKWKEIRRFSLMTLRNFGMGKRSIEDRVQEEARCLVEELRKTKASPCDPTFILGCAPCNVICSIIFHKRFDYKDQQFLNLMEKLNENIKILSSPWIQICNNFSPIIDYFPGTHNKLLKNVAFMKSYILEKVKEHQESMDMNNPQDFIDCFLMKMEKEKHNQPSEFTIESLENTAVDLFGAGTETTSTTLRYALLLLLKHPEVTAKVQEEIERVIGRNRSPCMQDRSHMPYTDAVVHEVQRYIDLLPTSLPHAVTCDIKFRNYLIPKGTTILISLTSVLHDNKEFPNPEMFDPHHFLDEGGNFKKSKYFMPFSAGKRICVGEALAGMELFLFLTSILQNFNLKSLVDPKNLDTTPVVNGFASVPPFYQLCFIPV
Chain of Cytochrome P450 2D6 (Homo sapiens) (P10635 whole entry, looked up): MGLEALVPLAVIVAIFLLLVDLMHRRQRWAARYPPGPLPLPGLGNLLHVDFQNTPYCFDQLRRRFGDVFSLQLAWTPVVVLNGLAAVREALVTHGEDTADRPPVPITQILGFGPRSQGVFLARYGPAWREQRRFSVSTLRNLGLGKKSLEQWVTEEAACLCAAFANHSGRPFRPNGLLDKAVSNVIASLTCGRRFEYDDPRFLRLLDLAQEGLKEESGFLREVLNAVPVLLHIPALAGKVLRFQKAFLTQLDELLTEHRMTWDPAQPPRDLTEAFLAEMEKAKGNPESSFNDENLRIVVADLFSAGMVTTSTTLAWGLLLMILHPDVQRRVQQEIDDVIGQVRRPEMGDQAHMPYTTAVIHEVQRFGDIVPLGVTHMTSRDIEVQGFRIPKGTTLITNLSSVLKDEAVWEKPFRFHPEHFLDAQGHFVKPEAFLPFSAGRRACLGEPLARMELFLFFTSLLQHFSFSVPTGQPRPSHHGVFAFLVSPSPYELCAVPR
Chain of Nuclear receptor subfamily 1 group I member 2 (Rattus norvegicus) (Q9R1A7 whole entry, looked up): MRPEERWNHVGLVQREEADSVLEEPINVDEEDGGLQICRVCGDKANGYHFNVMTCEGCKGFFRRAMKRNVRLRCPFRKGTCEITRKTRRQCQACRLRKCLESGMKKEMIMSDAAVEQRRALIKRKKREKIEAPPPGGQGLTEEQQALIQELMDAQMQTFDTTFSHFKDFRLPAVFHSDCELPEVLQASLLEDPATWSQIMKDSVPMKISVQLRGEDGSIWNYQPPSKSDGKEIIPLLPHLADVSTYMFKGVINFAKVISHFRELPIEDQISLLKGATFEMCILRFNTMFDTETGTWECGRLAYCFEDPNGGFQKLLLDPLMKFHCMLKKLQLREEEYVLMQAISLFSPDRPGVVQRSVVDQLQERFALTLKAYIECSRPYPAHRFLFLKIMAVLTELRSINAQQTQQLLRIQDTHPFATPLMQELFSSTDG

Consider `CCCCCCC(O)CCOC(C)=O` (stereo not given), for which the call in assay [1] and in [5] was inactive. Moreover, the Potency entry in assay [2], in assay [3], in assay [4], in assay [6], in assay [7] and in assay [8] was “inactive” in each case. Moreover, the Potency entry in [10] and in assay [11] was “inactive” in each case. In addition, the Potency in assay [9] was 167 µM (active).
For `COc1cc(S(=O)(=O)Nc2ccccc2)c(OC)cc1N`, the molecule was classed as inactive in assay [1]. Also, the Potency result in assay [2], in assay [3], in assay [4], in assay [6] and in assay [10] was “inactive” each time. The Potency in assay [7] is 27.3 µM (active); in [9] it was 15.9 µM (active); in assay [12] it was 35.6 µM (active); in assay [13], 39.9 µM (active); in assay [11], 3.56 µM (active).
Consider `COC(CC(C)CCCC(C)(C)O)OC` (stereo not given), for which the call in [1] and in assay [5] was inactive. The Potency result in assay [2], in [3], in [4], in [7], in assay [10] and in [11] was “inactive” in each case. Moreover, the Potency in assay [9] was 35.6 µM (active).
Regarding `ClC1=C(Cl)C1(Cl)Cl`, in assay [1], the result was inactive. The Potency entry in assay [2], in assay [3], in [4], in assay [6], in assay [7] and in assay [8] was “inactive” in each case. Also, the Potency result in assay [9], in [12], in assay [13], in assay [10] and in assay [11] was “inactive” each time.
In the case of `CC(=O)Oc1cccc(O)c1`, in [1], the molecule was classed as inactive. The Potency entry in assay [2], in [3], in assay [4], in [6], in assay [7] and in assay [15] was “inactive” throughout. Besides, the Potency entry in assay [8], in [9], in assay [12] and in assay [10] was “inactive” each time. For the same molecule, the max activation in assay [14] was -5.99%.
For the molecule `CCCCCC`, the molecule was called inactive in [1] and in assay [5]. Moreover, the Potency result in assay [2], in assay [3], in assay [4], in assay [6] and in assay [10] was “inactive” in each case.
As to `O=NN(CCCl)C(=O)NCCCl`, the result in assay [1] and in assay [5] was inactive. In addition, the Potency entry in assay [2], in assay [3], in assay [4], in [6] and in assay [10] was “inactive” each time.
As to `O=c1[nH][nH]c(=O)c2cc([N+](=O)[O-])ccc12`, the molecule was classed as inactive in assay [1]. For the same molecule, the Potency result in assay [2], in assay [3], in assay [4], in assay [7], in assay [8] and in assay [9] was “inactive” throughout. For the same molecule, the Potency result in assay [12], in [13], in assay [10] and in assay [11] was “inactive” throughout.
Take `OCC(CO)n1cnc(-c2ccc(F)cc2)c1-c1ccnc(Oc2ccccc2)n1`: the result in assay [1] and in assay [5] was inactive. Also, the Potency result in [2], in [3], in [4], in [6], in assay [13] and in assay [10] was “inactive” in each case. Also, the Potency entry in [11] was “inactive”. For the same molecule, the results for the Potency in [9] and in assay [12] were 31.7 µM (active) and 35.6 µM (active), respectively.
For the molecule `CC(O)Cn1cnc2c1c(=O)n(C)c(=O)n2C` (stereo not given), the outcome in assay [1] and in assay [5] was inactive. Further, the Potency entry in assay [2], in assay [3], in [4], in assay [6] and in assay [10] was “inactive” each time.
`CC1CCc2nccnc21` (stereo not given): the result in [1] and in [5] was inactive. For the same molecule, the Potency entry in assay [2], in [3], in [4], in assay [7], in [8] and in [9] was “inactive” in each case. Also, the Potency result in assay [12], in assay [10] and in assay [11] was “inactive” in each case.
In the case of `CCC(=O)OCc1ccc(OC)cc1`, the result in assay [1] and in assay [5] was inactive. Further, the Potency result in assay [2], in assay [3], in [4], in [7], in assay [8] and in assay [10] was “inactive” in each case. Besides, the Potency entry in [11] is “inactive”. Moreover, the Potency was 64.9 µM (active) in assay [9] and 57.8 µM (active) in assay [13].

The record behind these values is PubChem BioAssay (Tox21).
